Data taken from PubChem BioAssay AID602188 (Broad Institute, 2012).
Results with a measured potency or affinity are listed apart. Results filed as inconclusive are left out. Active and inactive are the calls of the source.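 The calls were made as follows: active = compounds whose fitted curve lowers viable cell signal, with half-maximal concentration at most twice the top tested dose; inconclusive = flat curve showing 30 to 70% toxicity, or poor fit; inactive = the rest.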

Test: mammalian cell viability loss – Alamar Blue, dry powder, cytotoxicity control for antifungal single agent project, dose response (AID 602188)
Details: NIH-3T3 fibroblast viability, Alamar Blue fluorescence, 48 h; series mostly up to 26 µM

Compound | outcome
NC(=O)c1cccc(C(=O)Nc2nc(-c3ccc4c(c3)CCCC4)cs2)c1 | inactive
CCOC(=O)N1C(=O)C2(CCCCC2)N(c2ccc(C)cc2)C1=S | inactive
O=C(Nc1nc(-c2ccccc2)cs1)c1ccc(Br)s1 | inactive
O=C(Nc1nc(-c2ccc3c(c2)CCCC3)cs1)c1ccccc1 | inactive
